Laboratory results published in PubChem BioAssay (Tox21).
Inconclusive results are not listed. A call without a number means that no potency is given here. Activity calls are given as the source filed them. The call rests on the fitted dose curve.

Target: Beta-2 adrenergic receptor (Homo sapiens) (UniProt P07550)
Test: Adrenergic beta2 receptor (ADRB2) small molecule agonists, cell-based qHTS assay (AID 1963593);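 further: CHO cells stably overexpressing human ADRB2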
Procedure, shortened: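 CHO cells stably over-expressing ADRB2 were plated overnight at 37C, then dosed with compounds plus a stimulation mix containing 100uM IBMX and 25uM Ro-20-1724 for 0.5hr at room temperature. cAMP was measured by HTRF competition, 1hr.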

Beta-2 adrenergic receptor (Homo sapiens), sequence (P07550 whole entry, looked up): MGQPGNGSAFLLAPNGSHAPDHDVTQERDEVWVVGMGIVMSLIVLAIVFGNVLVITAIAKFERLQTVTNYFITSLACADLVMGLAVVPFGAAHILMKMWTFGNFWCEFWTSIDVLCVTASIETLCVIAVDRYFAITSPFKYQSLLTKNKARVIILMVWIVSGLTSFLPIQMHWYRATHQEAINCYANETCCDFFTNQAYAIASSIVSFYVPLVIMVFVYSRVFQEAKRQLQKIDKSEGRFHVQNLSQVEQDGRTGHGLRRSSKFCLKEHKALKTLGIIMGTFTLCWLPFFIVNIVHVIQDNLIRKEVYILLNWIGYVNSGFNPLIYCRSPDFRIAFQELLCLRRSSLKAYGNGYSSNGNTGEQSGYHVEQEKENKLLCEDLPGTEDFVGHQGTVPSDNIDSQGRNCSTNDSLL

Row | SMILES | Potency
1 | O=C1c2ccccc2S(=O)(=O)N1CCCCN1CCN(c2ncccn2)CC1 | inactive
2 | C[N+]1(CC2COC(c3ccccc3)(C3CCCCC3)O2)CCCCC1 (stereo not drawn) | inactive
3 | C=CCN1CCc2nc(N)sc2CC1 | inactive
4 | COc1cnc(NS(=O)(=O)c2ccc(N)cc2)nc1 | inactive
5 | O=C(O)CCC(=O)OC[C@@H](NC(=O)C(Cl)Cl)[C@H](O)c1ccc([N+](=O)[O-])cc1 | inactive
6 | CN1[C@@H]2CC[C@H]1CC(OC(=O)C(O)c1ccccc1)C2 (stereo partly drawn) | inactive
7 | CC(C)C[C@@H](N)C(=O)O | inactive
8 | CC(=O)Oc1ccc(C2(c3ccc(OC(C)=O)cc3)C(=O)Nc3ccccc32)cc1 | inactive
9 | NCCCC[C@H](N[C@@H](CCc1ccccc1)C(=O)O)C(=O)N1CCC[C@H]1C(=O)O | inactive
10 | CCn1cc(C(=O)O)c(=O)c2cc(F)c(N3CCN(C)CC3)cc21 | inactive
11 | NC12CC3CC(CC(C3)C1)C2 | inactive
12 | O=c1[nH]sc2cc(Cl)ccc12 | inactive
13 | CCn1cc(C(=O)O)c(=O)c2cc(F)c(N3CCNC(C)C3)c(F)c21 (stereo not drawn) | inactive
14 | CC(=O)OC1CCCCC1C(C)(C)C (stereo not drawn) | inactive
15 | CCCCC(CC)COC(=O)CC#N (stereo not drawn) | inactive
16 | C=CC(=O)OCC[N+](C)(C)C | inactive
17 | COc1cccc(-c2ccc(/C=C\CN3CCCCCC3)cc2Cl)c1 | inactive
18 | O=C(N[C@@H](Cc1ccccc1)[C@@H](O)C(=O)N1C[C@@H](O)[C@@H](O)C1)c1cc2cc(Cl)ccc2[nH]1 | inactive
19 | O=C(O)CCN(C1(C(=O)NO)CCCC1)S(=O)(=O)c1ccc(Oc2ccc(F)cc2)cc1 | inactive
20 | Cc1ccc2nc(N)[nH]c(=O)c2c1Sc1ccncc1 | inactive
21 | O=C(O)Cc1c(Cl)ccc(Cl)c1Cl | inactive
22 | ClCCl | inactive
23 | COc1ccc(-c2cc(=O)c3c(O)cc(O[C@@H]4O[C@H](CO[C@@H]5O[C@@H](C)[C@H](O)[C@@H](O)[C@H]5O)[C@@H](O)[C@H](O)[C@H]4O)cc3o2)cc1O | inactive
24 | Cc1cc(C)c(O)c(C(C)(C)C)c1 | inactive

Row | SMILES | Potency
25 | CCOC(=O)c1cccnc1 | inactive
26 | NC(=O)CC[C@@H]1NC(=O)[C@H](Cc2ccccc2)NC(=O)[C@H](Cc2ccc(O)cc2)NC(=O)CCSSC[C@@H](C(=O)N2CCC[C@H]2C(=O)N[C@@H](CCCN=C(N)N)C(=O)NCC(N)=O)NC(=O)[C@H](CC(N)=O)NC1=O | inactive
27 | CO/N=C(\C(=O)N[C@@H]1C(=O)N2C(C(=O)O)=C(CSc3nc(=O)c(O)nn3C)CS[C@H]12)c1csc(N)n1 | inactive
28 | Cc1c(Cl)cccc1[N+](=O)[O-] | inactive
29 | CCCN(CCC)CCc1cccc2c1CC(=O)N2 | inactive
30 | O=c1[nH]cnc2ccccc12 | inactive
31 | CCCCCCCCCCCCCCCCOP(=O)([O-])OCC[N+](C)(C)C | inactive
32 | CCOC(=O)Cn1cccc1-c1nc(-c2ccc(OC)cc2)c(-c2ccc(OC)cc2)s1 | inactive
33 | COC(=O)c1c(C)cc(O)c(C)c1O | inactive
34 | Nc1cc(C(F)(F)F)ccc1S | inactive
35 | CN1CCN(Cc2cc(-c3ccc4[nH]c(=O)oc4c3)co2)[C@@H](c2ccc(F)cc2)C1 | inactive
36 | CC(=O)NCCCCCC(=O)O | inactive
37 | O=C(NCC1CN(c2ccc(N3CCOCC3=O)cc2)C(=O)O1)c1ccc(Cl)s1 (stereo not drawn) | inactive
38 | O=C(OCC(COC(=O)c1ccccc1)(COC(=O)c1ccccc1)COC(=O)c1ccccc1)c1ccccc1 | inactive
39 | Cc1nc(-c2ccc(Cl)cc2)oc1COC(C)(C)C(=O)O | inactive
40 | CC1=NN(c2ccc(C(=O)O)cc2)C(=O)C1 | inactive
41 | CN(C)c1ccc(C(c2ccccc2)c2ccc(N(C)C)cc2)cc1 | inactive
42 | O=C(O)c1ccccc1C(=O)Nc1ccc(S(=O)(=O)Nc2nccs2)cc1 | inactive
43 | Cc1cc(Br)ccc1NC(=O)CCl | inactive
44 | CCOC(=O)C1=NOC(c2ccccc2)(c2ccccc2)C1 | inactive
45 | Cc1cc(C(=O)O)ccc1[N+](=O)[O-] | inactive
46 | OCC(O)[C@@H](O)[C@H](O)[C@H](O)CO[C@H]1O[C@H](CO)[C@@H](O)[C@H](O)[C@H]1O (stereo partly drawn) | inactive
47 | C[C@]12CCC(=O)C=C1CC[C@@H]1[C@@H]2CC[C@@]2(C)[C@H]1CC[C@]2(O)C(=O)CO | inactive
48 | FC(F)(F)c1ccc(Cl)cc1Cl | inactive
